This is a sample that favours compounds with a hit; in the whole collection about 15% have one here.
SARS PLP yeast – inhibitors of SARS-CoV papain-like protease in yeast. S. cerevisiae expressing SARS-CoV PLpro, growth rescue. Potency, µM (series often up to 32.9 µM), for the others: at the top dose activity, positive = growth rescue, actives largely listed as activators. 330,000 compounds, 0.19% hits. AID 485353; calls by dose curve; also: potency is read from the fitted curve at half-maximal effect; 0% is about no effect; nearly all actives have a fitted effect of over 55% in size
HCV inh – inhibitors of hepatitis C virus infection; Huh7.5.1 HCVcc-Cre infection, luciferase reporter, 44 h; Potency, µM (highest dose often 41.8 µM), inactives show top-dose activity change, negative = inhibition, hits mostly inhibitors; 340,000 compounds, 3.4% hits; AID 651820; also: potency is read from the fitted curve at half-maximal effect; % is scaled to controls: 0 for no effect and ±100 for the full control effect
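Whole-lifecycle infectious HCVcc-Cre system; cells 1,000/well, compound then virus (~0.5 moi) added 4 h after plating, 44 h culture. Luciferase read 15 sec following 15 min substrate incubation, room temp.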
HCMV inh – inhibitors of human cytomegalovirus; HFF cells, HCMV-luciferase reporter, 72 h; stronger effect = lower value; 410,000 compounds, 4.5% hits; activity change, negative = inhibition, % at 57.5 µM; in the data active = activity change below about -60%; inconclusive = no clear call, values can overlap the other calls; inactive = above about -39%; also: % is scaled to controls: 0 for no effect and ±100 for the full control effect
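Screen run at 2 compound doses on HFFs infected with reporter HCMV, MOI 1 PFU/cell. Luciferase activity from cell lysates at 72 h post infection gave inhibition relative to buffer-only and Salinomycin wells.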
Pf growth 96h – P. falciparum growth inhibition at 96 hours; 320,000 compounds, 6.9% hits; Potency, µM (top dose mostly 28.7 µM), for inactives: at the highest dose activity change, negative = inhibition, hits mostly inhibitors; P. falciparum luciferase reporter growth, 96 h; AID 504834; also: potency is read from the fitted curve at half-maximal effect; % is scaled to controls: 0 for no effect and ±100 for the full control effect
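Readout is luminescence from an integrated firefly luciferase in P. falciparum. Red cells, 2% hematocrit and 0.05% parasitemia final, were cultured with compound through two parasite generations (96 hours) at 37 C, 5% CO2.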
Sm TGR inh – S. mansoni TGR enzyme inhibition | Q962Y6 | purified TGR, DTNB reduction, TNB absorbance 405 nm | Potency, µM (titrated, usually from 114 µM), without a hit: at the highest dose activity change, negative = inhibition, usual class: inhibitors | 360,000 compounds, 3% hits | AID 485364; also: potency is read from the fitted curve at half-maximal effect; % is scaled to controls: 0 for no effect and ±100 for the full control effect; nearly all actives have a fitted effect of over 60% in size
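TGR 20 nM + NADPH 100 uM (dispensed conc.), cpd preinc 15 min RT; start with NADPH (500 uM addition) then DTNB (15 mM addition). Kinetic TNB absorbance, 405 nm filter. Four-parameter Hill fit across titration.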
Pf growth 48h – P. falciparum growth inhibition at 48 hours (one generation). P. falciparum luciferase growth in erythrocytes, 48 h. Potency, µM (series often up to 28.7 µM), inactives show at the highest dose activity change, negative = inhibition, hits mostly inhibitors. 310,000 compounds, 5.9% hits; also: potency is read from the fitted curve at half-maximal effect; % is scaled to controls: 0 for no effect and ±100 for the full control effect
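Read-out is firefly luciferase luminescence from an integrated reporter in P. falciparum, so falling signal marks reduced parasite growth. Infected erythrocytes were at 2% hematocrit and 0.1% parasitemia (final) in Albumax-supplemented RPMI 1640.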
* hit, by the source's call; [ ] = remark or other dose. Unless noted, calls follow the shape of the dose curve; as a rule, active = well fitted curve in the direction sought with a large enough effect; inconclusive = small, poorly fitted or top-dose-only effect, or another doubt; inactive = no such curve, though single readings can be large; an effect the other way counts as inactive or inconclusive.

For Cc1ccc(C(c2sc3nc(-c4ccco4)nn3c2O)N2CCCC2)cc1 (stereo not drawn) the results were HCMV inh 0.5 and Sm TGR inh -2.1%.
CCOC(=O)/C=C(\C)Sc1cc(=O)oc2ccccc12 was read as SARS PLP yeast -37.3%, HCV inh inconclusive, HCMV inh -6.6, Pf growth 96h inconclusive, Sm TGR inh 22.4µM* and Pf growth 48h inconclusive.
CC(=O)Nc1ccc(S(=O)(=O)Nc2cccc3cccnc23)cc1 was read as SARS PLP yeast -1.7%, HCV inh -21.9%, HCMV inh -82.8*, Pf growth 96h 14.9%, Sm TGR inh -9.7% and Pf growth 48h 4.3%.
For C#Cc1ccc([C@@H]2C=C(C(=O)NCc3ccccc3)O[C@H](OCc3ccc(CO)cc3)C2)cc1 the results were SARS PLP yeast -2.5%, HCV inh -19.0%[8.37 µM], HCMV inh -16.6, Pf growth 96h inconclusive, Sm TGR inh inconclusive and Pf growth 48h inconclusive.
`Cc1ccc[n+](/C(C(=S)NCc2ccco2)=C(/[O-])c2ccccc2Cl)c1` gave SARS PLP yeast 5.7%, HCV inh 13.0%, HCMV inh -23.9, Pf growth 96h inconclusive and Sm TGR inh 31.6µM*.
`O=C(CCn1nnc2ccccc21)N/N=C\Cc1ccccc1` gave SARS PLP yeast -1.0%, HCV inh -4.4%, HCMV inh -37.6, Pf growth 96h inconclusive, Sm TGR inh -5.0% and Pf growth 48h inconclusive.
Screening O=C(NNc1c(Cl)cc(Cl)cc1Cl)C1CCC1 returned SARS PLP yeast -11.4%, HCV inh 0.7%, HCMV inh -29.5, Pf growth 96h -29.4%, Sm TGR inh -7.2% and Pf growth 48h -1.5%.
CCCc1cc(C(=O)O)c2ccccc2n1 was read as SARS PLP yeast 11.8%, HCV inh 6.8%, Pf growth 96h -9.2% and Sm TGR inh 7.3%.
Cc1cc(Cl)ccc1-c1nc(NCc2ccccc2)nc2ccsc12 was read as HCMV inh 4.6.
`Cc1cc(C)cc(NS(=O)(=O)c2ccc(NC(=S)NC(=O)c3ccc(Br)o3)cc2)c1` gave SARS PLP yeast 3.6%, HCV inh inconclusive, HCMV inh -76.0*, Sm TGR inh -17.8% and Pf growth 48h inconclusive.
`COC(=O)c1cncn1C(C)c1ccccc1` (stereo not drawn) gave SARS PLP yeast 1.7%, HCV inh inconclusive, HCMV inh 16.9, Pf growth 96h 2.08µM*, Sm TGR inh -3.0% and Pf growth 48h inconclusive.
For COc1ccc(C(CCNCc2ccc(N(C)C)cc2)c2ccccc2)cc1 (stereo not drawn) the results were SARS PLP yeast 1.1%, HCV inh inconclusive, HCMV inh 6.1, Pf growth 96h inconclusive, Sm TGR inh -16.6% and Pf growth 48h 14.7µM*.
For Cc1ccc(-c2cc(C(=O)Nc3ccccc3C)c3ccccc3n2)o1 the results were SARS PLP yeast -71.2%, HCV inh inconclusive, HCMV inh -17.5, Pf growth 96h inconclusive, Sm TGR inh 10µM* and Pf growth 48h inconclusive.
Screening COc1ccc2c(c1)OC[C@H]1[C@H]2N2C(=O)CN(CC3CCCO3)C(=O)[C@@]2(C)[C@H]1c1ccccc1 (stereo partly drawn) returned SARS PLP yeast 0.0%, HCV inh 17.2%, HCMV inh 6.2, Pf growth 96h inconclusive, Sm TGR inh -5.8% and Pf growth 48h inconclusive.
C=CCn1c(SCC(=O)N2CCN(c3ccccc3)CC2)nc2c([nH]c3ccccc32)c1=O was read as SARS PLP yeast -7.5%, HCV inh inconclusive, HCMV inh -29.4, Pf growth 96h -8.2%, Sm TGR inh -22.1% and Pf growth 48h 104.5%.
